Broadly, the inhibition is the relative decrease from the control value, in per cent.

The results in this text go back to ChEMBL document CHEMBL1961873, “Compounds: GSK PKIS; Assays: Nanosyn kinase panel” (2012).

For one test, the target named is Vascular endothelial growth factor receptor 3 (Homo sapiens) (UniProt P35916). As to conditions: at 0.1 µM.
Sequence of Vascular endothelial growth factor receptor 3 (Homo sapiens) (P35916 whole entry): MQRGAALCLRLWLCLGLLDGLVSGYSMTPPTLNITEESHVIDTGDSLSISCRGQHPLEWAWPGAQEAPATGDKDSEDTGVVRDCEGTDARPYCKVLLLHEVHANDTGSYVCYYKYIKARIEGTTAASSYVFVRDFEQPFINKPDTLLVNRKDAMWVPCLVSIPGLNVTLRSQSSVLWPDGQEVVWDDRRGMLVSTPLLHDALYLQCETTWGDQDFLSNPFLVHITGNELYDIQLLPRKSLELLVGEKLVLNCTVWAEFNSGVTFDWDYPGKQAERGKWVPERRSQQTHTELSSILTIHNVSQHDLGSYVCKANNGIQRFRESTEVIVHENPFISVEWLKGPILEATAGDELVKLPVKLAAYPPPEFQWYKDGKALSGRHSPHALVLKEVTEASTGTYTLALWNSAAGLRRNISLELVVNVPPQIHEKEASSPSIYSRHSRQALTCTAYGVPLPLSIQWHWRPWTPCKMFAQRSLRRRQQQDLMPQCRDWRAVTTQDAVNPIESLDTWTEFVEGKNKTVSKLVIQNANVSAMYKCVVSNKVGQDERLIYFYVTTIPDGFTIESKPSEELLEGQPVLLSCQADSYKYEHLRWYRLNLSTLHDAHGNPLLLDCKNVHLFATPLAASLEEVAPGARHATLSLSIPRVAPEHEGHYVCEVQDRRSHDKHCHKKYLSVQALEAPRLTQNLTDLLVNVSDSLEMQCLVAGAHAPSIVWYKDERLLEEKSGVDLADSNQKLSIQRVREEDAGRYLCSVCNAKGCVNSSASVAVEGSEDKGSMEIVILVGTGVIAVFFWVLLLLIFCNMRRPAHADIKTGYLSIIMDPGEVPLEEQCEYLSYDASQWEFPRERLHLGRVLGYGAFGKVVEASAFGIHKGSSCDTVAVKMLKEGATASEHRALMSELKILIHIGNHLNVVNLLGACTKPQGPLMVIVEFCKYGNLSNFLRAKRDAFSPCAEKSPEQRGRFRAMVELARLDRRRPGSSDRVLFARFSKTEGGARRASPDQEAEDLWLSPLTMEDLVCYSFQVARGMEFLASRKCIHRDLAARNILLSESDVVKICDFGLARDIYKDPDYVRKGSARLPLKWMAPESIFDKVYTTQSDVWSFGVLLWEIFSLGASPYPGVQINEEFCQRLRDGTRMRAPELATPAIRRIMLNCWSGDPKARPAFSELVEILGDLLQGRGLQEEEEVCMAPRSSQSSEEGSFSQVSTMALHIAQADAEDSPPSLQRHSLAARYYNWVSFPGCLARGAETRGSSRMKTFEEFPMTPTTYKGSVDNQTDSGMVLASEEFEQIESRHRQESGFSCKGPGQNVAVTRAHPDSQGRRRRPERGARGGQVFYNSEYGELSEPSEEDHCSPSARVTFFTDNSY
Regarding `COc1cc2ncn(-c3cc(OCc4cccs4)c(C(N)=O)s3)c2cc1OC`, the inhibition was -6.1%.
As for `COc1cccc(/C=N/Nc2ncnc3c2cnn3-c2cccc(OC)c2)c1`, the inhibition came to 1.81%.
As to `CCC(=O)Nc1ccc(C)c(-c2ccc(C(=O)NCC3CC3)cc2)c1`, the inhibition worked out at 3.63%.
The same measure, in the same setting: as for `CCS(=O)(=O)c1ccc(OC)c(Nc2ncc(-c3cccc(-c4ccccc4F)c3)o2)c1`, the figure is 41%; as for `C#Cc1cccc(Nc2ncnc3ccc(OCCCCNCCS(C)(=O)=O)cc23)c1`, -5.89%.
The same measure, in the same setting: as for `CS(=O)(=O)CCNCc1ccc(-c2ccc3ncnc(Nc4ccc(OCc5ccccc5)c(Br)c4)c3c2)o1`, the figure is -7.55%; as for `COc1cc2ncn(-c3cc(OCCc4ccccc4)c(C(N)=O)s3)c2cc1OC`, 1.49%.
With `NS(=O)(=O)c1ccc(N/N=C2\C(=O)Nc3ccc(-c4cnco4)cc32)cc1`, the inhibition is -4.32%.
`Cc1ccc(C(=O)NC2CCC2)cc1-c1ccc(C(=O)NCC2CC2)cc1`: the inhibition came out at 1.24%.
Take `COc1ccc2cc(-c3c(-c4ccncc4)nc(-c4ccc([S+](C)[O-])cc4C)n3C)ccc2c1` (stereo unspecified): the inhibition worked out at 2.68%.
Same read-out and setting: the result for `COc1cc(N2CCN(C(C)C)CC2)ccc1Nc1nc(Nc2ccc(F)cc2C(=O)NC[C@@H](O)CO)c2cc[nH]c2n1` reads -9.16%; that for `COc1ccc2ncn(-c3cc(O[C@H](C)c4ccccc4Cl)c(C(N)=O)s3)c2c1`, -5.28%.
Same read-out and setting: as for `Fc1ccc(-c2nc3n(c2-c2ccncc2)CCS3)cc1`, the figure is -8.43%; as for `Fc1ccc(-c2c(-c3ccncc3)nc3n2CCS3)cc1`, -5.59%.
On the same count and under the same terms, the result for `NCc1ccc(-n2c(-c3nonc3N)nc3cnccc32)cc1` reads 6.13%; that for `CCS(=O)(=O)c1ccc(OC)c(Nc2ncc(-c3ccccc3Cl)o2)c1`, 7.55%.
For the compound `Fc1ccc(-c2ncn(C3CCNCC3)c2-c2ccnc(Oc3ccc(F)c(F)c3)n2)cc1`, the inhibition is -4.95%.
The same measure, in the same setting: the result for `Fc1ccc(-c2ncn(C3CCNCC3)c2-c2ccnc(Oc3ccc(Oc4ccccc4)cc3)n2)cc1` reads 3.28%.
Still for that read-out and setting: the result for `C[C@@H](Oc1cc(-n2cnc3ccc(OC4CCN(C)CC4)cc32)sc1C(N)=O)c1ccccc1Cl` reads -3.01%; that for `c1ccc(-c2n[nH]cc2-c2ccnc(-c3ccc(OCCN4CCOCC4)cc3)c2)nc1`, -0.95%.
On the same count and under the same terms, the result for `c1ccc(Oc2ccc(Nc3ncc(-c4ccccc4)o3)cc2)cc1` reads 3.08%; that for `C[C@@H](Oc1cc(-n2cnc3ccc(OCC4CCN(C)CC4)cc32)sc1C(N)=O)c1ccccc1Cl`, 5.35%; that for `CCN(CC)Cc1ccc(Nc2nccc(-c3cnn4ncccc34)n2)cc1`, -5.53%.
Regarding `Cc1nnc(-c2ccc(C)c(-c3ccc(C(=O)NCc4ccc(Cl)cc4)cc3)c2)o1`, the inhibition is -5.22%.
`O=C(Nc1n[nH]c2cc(-c3ccccc3)ccc12)C1CC1`: the inhibition stood at 16.2%.
As for `COc1cc(Nc2ncc3c(C)nc(-c4cccc(Oc5ccccc5)c4)n3n2)cc(OC)c1OC`, the inhibition is -1.15%.
Same read-out and setting: as for `Clc1ccc(CNc2nccc(-c3cnn4ncccc34)n2)cc1`, the figure is -1.51%.
Still for that read-out and setting: as for `COc1cc(Nc2ncc3c(C)nc(-c4cccc(C(F)(F)F)c4)n3n2)cc(OC)c1OC`, the figure is -1.5%.

The target is the same in the next test. As to conditions: at 1 µM.
As to `COc1cc2ncn(-c3cc(OCc4cccs4)c(C(N)=O)s3)c2cc1OC`, the inhibition was determined as 34.7%.
Still for that read-out and setting: the result for `CN(C)CCCNc1nccc(-c2c(-c3ccc(F)cc3)nn3cc(C(F)(F)F)ccc23)n1` reads -6.61%.
On the same count and under the same terms, as for `COc1cccc(/C=N/Nc2ncnc3c2cnn3-c2cccc(OC)c2)c1`, the figure is -0.55%; as for `CCC(=O)Nc1ccc(C)c(-c2ccc(C(=O)NCC3CC3)cc2)c1`, -1.74%.
For `CCS(=O)(=O)c1ccc(OC)c(Nc2ncc(-c3cccc(-c4ccccc4F)c3)o2)c1`, the inhibition stood at 82.8%.
On to `CS(=O)(=O)CCNCc1ccc(-c2ccc3ncnc(Nc4ccc(OCc5ccccc5)c(Br)c4)c3c2)o1`, for which the inhibition was -9.98%.
On the same count and under the same terms, the result for `COc1cc2ncn(-c3cc(OCCc4ccccc4)c(C(N)=O)s3)c2cc1OC` reads 21%; that for `NS(=O)(=O)c1ccc(N/N=C2\C(=O)Nc3ccc(-c4cnco4)cc32)cc1`, 25.8%; that for `Cc1ccc(C(=O)NC2CCC2)cc1-c1ccc(C(=O)NCC2CC2)cc1`, 1%.
For `COc1ccc2cc(-c3c(-c4ccncc4)nc(-c4ccc([S+](C)[O-])cc4C)n3C)ccc2c1` (stereo unspecified), the inhibition was determined as 9.41%.
Same read-out and setting: as for `COc1ccc2ncn(-c3cc(O[C@H](C)c4ccccc4Cl)c(C(N)=O)s3)c2c1`, the figure is 4.48%; as for `CN1CCN(CCCNc2nc3ccc(Oc4ccc(NC(=O)Nc5cc(C(F)(F)F)ccc5F)cc4)cc3[nH]2)CC1`, -0.49%; as for `NCc1ccc(-n2c(-c3nonc3N)nc3cnccc32)cc1`, 7.01%.
`CCS(=O)(=O)c1ccc(OC)c(Nc2ncc(-c3ccccc3Cl)o2)c1`: the inhibition was 29.9%.
Consider `Fc1ccc(-c2ncn(C3CCNCC3)c2-c2ccnc(Oc3ccc(F)c(F)c3)n2)cc1`, for which the inhibition was -7.54%.
On the same count and under the same terms, the result for `Fc1ccc(-c2ncn(C3CCNCC3)c2-c2ccnc(Oc3ccc(Oc4ccccc4)cc3)n2)cc1` reads 1.1%.
The same measure, in the same setting: as for `C[C@@H](Oc1cc(-n2cnc3ccc(OC4CCN(C)CC4)cc32)sc1C(N)=O)c1ccccc1Cl`, the figure is 13.8%; as for `c1ccc(-c2n[nH]cc2-c2ccnc(-c3ccc(OCCN4CCOCC4)cc3)c2)nc1`, 8.44%; as for `c1ccc(Oc2ccc(Nc3ncc(-c4ccccc4)o3)cc2)cc1`, 1.93%.
As to `COc1cccc(-n2cnc3c(N/N=C/c4ccncc4)ncnc32)c1`, the inhibition was -4.88%.
Turning to `C[C@@H](Oc1cc(-n2cnc3ccc(OCC4CCN(C)CC4)cc32)sc1C(N)=O)c1ccccc1Cl`, the inhibition stood at 23.9%.
Consider `CCN(CC)Cc1ccc(Nc2nccc(-c3cnn4ncccc34)n2)cc1`, for which the inhibition is 0.13%.
With `O=C(Nc1n[nH]c2cc(-c3ccccc3)ccc12)C1CC1`, the inhibition stood at 16.9%.
For `COc1cc(Nc2ncc3c(C)nc(-c4cccc(Oc5ccccc5)c4)n3n2)cc(OC)c1OC`, the inhibition came out at 0.93%.
As for `Clc1ccc(CNc2nccc(-c3cnn4ncccc34)n2)cc1`, the inhibition is 1.12%.
As for `CN(C)c1ccc2c(c1)/C(=C/Nc1ccc(S(N)(=O)=O)cc1)C(=O)N2`, the inhibition turned out to be 55%.
Still for that read-out and setting: as for `CNC(=O)c1cncc(/C=C/c2c(C)cccc2C)c1`, the figure is -8.92%; as for `COc1cc(Nc2ncc3c(C)nc(-c4cccc(C(F)(F)F)c4)n3n2)cc(OC)c1OC`, 2.6%.
